Consider 40 compounds from the supplement of paper PMC6288085.

Each structure is given as a SMILES string. Counter-ions that a name gives are not always drawn. ± gives the uncertainty stated by the source.

The test system of the assay is Caenorhabditis elegans N2. Briefly: food intake (mean delta OD600 / animal over 72 h) with 50 uM loxapine co-treatment (OD600 units per animal); higher = more food eaten (less suppression of loxapine-induced hyperphagia). The note with it: first compound 33 µM, loxapine concentration 50 µM. Here is the method:
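C. elegans N2 adults (FUDR-sterilised, day 1) in 96-well plates fed gamma-irradiated bacteria. Each library drug (MedChemExpress FDA-approved library) at 33 uM was combined with loxapine at 50 uM. Food intake was measured as bacterial clearance: the change in OD600 from day 1 to 72 h, normalised per animal (mean over 14-21 wells of about 10-12 worms). Drugs flagged for bacterial lysis or sickness were excluded by the authors.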
`CN(Cc1cnc2nc(N)nc(N)c2n1)c1ccc(C(=O)N[C@@H](CCC(=O)O)C(=O)O)cc1` [methotrexate] + CN1CCN(C2=Nc3ccccc3Oc3ccc(Cl)cc32)CC1 [loxapine]: the food intake was determined as 0.0222 ± 0.0022.

On to `N[C@@H]1CCCCN(c2c(F)cc3c(=O)c(C(=O)O)cn(C4CC4)c3c2Cl)C1` [besifloxacin (hydrochloride)] + CN1CCN(C2=Nc3ccccc3Oc3ccc(Cl)cc32)CC1 [loxapine], for which the food intake is 0.0227 ± 0.0056.

In the case of `N=C(N)c1ccc(OCCCCCOc2ccc(C(=N)N)cc2)cc1` [pentamidine (isethionate)] + CN1CCN(C2=Nc3ccccc3Oc3ccc(Cl)cc32)CC1 [loxapine], the food intake stood at 0.0232 ± 0.0025.

Take `O=C(O)COC(=O)Cc1ccccc1Nc1c(Cl)cccc1Cl` [aceclofenac] + CN1CCN(C2=Nc3ccccc3Oc3ccc(Cl)cc32)CC1 [loxapine]: the food intake is 0.0221 ± 0.0083.

For `COc1ccc(CNc2nc(N3CCC[C@H]3CO)ncc2C(=O)NCc2ncccn2)cc1Cl` [avanafil] + CN1CCN(C2=Nc3ccccc3Oc3ccc(Cl)cc32)CC1 [loxapine], the food intake came out at 0.023 ± 0.0037.

As for `CN1CC(=O)N2[C@H](c3ccc4c(c3)OCO4)c3[nH]c4ccccc4c3C[C@@H]2C1=O` [tadalafil] + CN1CCN(C2=Nc3ccccc3Oc3ccc(Cl)cc32)CC1 [loxapine], the food intake was determined as 0.0236 ± 0.0034.

For the compound `Cc1[nH]c(=O)c(C#N)cc1-c1ccncc1` [milrinone] + CN1CCN(C2=Nc3ccccc3Oc3ccc(Cl)cc32)CC1 [loxapine], the food intake amounted to 0.0238 ± 0.0035.

On to `Nc1ccn([C@@H]2CS[C@H](CO)O2)c(=O)n1` [lamivudine] + CN1CCN(C2=Nc3ccccc3Oc3ccc(Cl)cc32)CC1 [loxapine], for which the food intake was determined as 0.0212 ± 0.003.

Consider `CC1(C)[C@H](C(=O)O)N2C(=O)C[C@H]2S1(=O)=O` [sulbactam] + CN1CCN(C2=Nc3ccccc3Oc3ccc(Cl)cc32)CC1 [loxapine], for which the food intake came to 0.0225 ± 0.0027.

Consider `CN(C)[C@@H]1C(O)=C(C(N)=O)C(=O)[C@@]2(O)C(O)=C3C(=O)c4c(O)ccc(Cl)c4[C@@H](O)[C@H]3C[C@@H]12` [demeclocycline (hydrochloride)] + CN1CCN(C2=Nc3ccccc3Oc3ccc(Cl)cc32)CC1 [loxapine], for which the food intake turned out to be 0.0207 ± 0.0035.

Take `CCCCNc1ccc(C(=O)OCCN(C)C)cc1` [tetracaine (hydrochloride)] + CN1CCN(C2=Nc3ccccc3Oc3ccc(Cl)cc32)CC1 [loxapine]: the food intake stood at 0.0236 ± 0.0037.

For `C[C@H]1c2cccc(O)c2C(=O)C2=C(O)[C@]3(O)C(=O)C(C(N)=O)=C(O)[C@@H](N(C)C)[C@@H]3[C@@H](O)[C@@H]21` [doxycycline] + CN1CCN(C2=Nc3ccccc3Oc3ccc(Cl)cc32)CC1 [loxapine], the food intake came out at 0.0161 ± 0.0037.

For the compound `NC12CC3CC(CC(C3)C1)C2` [amantadine (hydrochloride)] + CN1CCN(C2=Nc3ccccc3Oc3ccc(Cl)cc32)CC1 [loxapine], the food intake is 0.0253 ± 0.003.

In the case of `O=C(c1cc(Cc2n[nH]c(=O)c3ccccc23)ccc1F)N1CCN(C(=O)C2CC2)CC1` [olaparib] + CN1CCN(C2=Nc3ccccc3Oc3ccc(Cl)cc32)CC1 [loxapine], the food intake was 0.0205 ± 0.005.

As to `O=C(Nc1c(Cl)cncc1Cl)c1ccc(OC(F)F)c(OCC2CC2)c1` [roflumilast] + CN1CCN(C2=Nc3ccccc3Oc3ccc(Cl)cc32)CC1 [loxapine], the food intake amounted to 0.0214 ± 0.0055.

Take `Cc1cccc(C)c1OCC(=O)N[C@@H](Cc1ccccc1)[C@@H](O)C[C@H](Cc1ccccc1)NC(=O)[C@H](C(C)C)N1CCCNC1=O` [lopinavir] + CN1CCN(C2=Nc3ccccc3Oc3ccc(Cl)cc32)CC1 [loxapine]: the food intake amounted to 0.0209 ± 0.0084.

Consider `CN(CCOc1ccc(CC2SC(=O)NC2=O)cc1)c1ccccn1` (stereo not given) [rosiglitazone] + CN1CCN(C2=Nc3ccccc3Oc3ccc(Cl)cc32)CC1 [loxapine], for which the food intake was determined as 0.0226 ± 0.0041.

Regarding `CN(C)CCOC(c1ccccc1)c1ccccc1.Cn1c(=O)c2[nH]c(Cl)nc2n(C)c1=O` [dimenhydrinate] + CN1CCN(C2=Nc3ccccc3Oc3ccc(Cl)cc32)CC1 [loxapine], the food intake was determined as 0.0239 ± 0.0029.

On to `S=C=Nc1ccc(N=C=S)cc1` [p-Phenylene diisothiocyanate] + CN1CCN(C2=Nc3ccccc3Oc3ccc(Cl)cc32)CC1 [loxapine], for which the food intake is 0.0229 ± 0.0028.

Take `Nc1ccc(O)c(C(=O)O)c1` [5-Aminosalicylic acid] + CN1CCN(C2=Nc3ccccc3Oc3ccc(Cl)cc32)CC1 [loxapine]: the food intake worked out at 0.0212 ± 0.0048.

Regarding `CC(=O)O[C@H]1Cc2ccccc2N(C(N)=O)c2ccccc21` [eslicarbazepine (acetate)] + CN1CCN(C2=Nc3ccccc3Oc3ccc(Cl)cc32)CC1 [loxapine], the food intake was 0.0232 ± 0.0043.

In the case of `CCN(CC)C(=O)c1cccc(C)c1` + CN1CCN(C2=Nc3ccccc3Oc3ccc(Cl)cc32)CC1 [loxapine], the food intake amounted to 0.023 ± 0.0029.

Consider `NNC(=O)c1ccncc1` [isoniazid] + CN1CCN(C2=Nc3ccccc3Oc3ccc(Cl)cc32)CC1 [loxapine], for which the food intake was determined as 0.0217 ± 0.0032.

For `O=C(O)C1=C(CSc2nnnn2CS(=O)(=O)O)CS[C@@H]2[C@H](NC(=O)[C@H](O)c3ccccc3)C(=O)N12` [cefonicid (sodium)] + CN1CCN(C2=Nc3ccccc3Oc3ccc(Cl)cc32)CC1 [loxapine], the food intake worked out at 0.0217 ± 0.018.

As for `NNc1nncc2ccccc12` [hydralazine (hydrochloride)] + CN1CCN(C2=Nc3ccccc3Oc3ccc(Cl)cc32)CC1 [loxapine], the food intake amounted to 0.022 ± 0.017.

Regarding `CC(=O)OCC(=O)[C@@]1(O)CC[C@H]2[C@@H]3CCC4=CC(=O)CC[C@]4(C)[C@H]3C(=O)C[C@@]21C` [cortisone (acetate)] + CN1CCN(C2=Nc3ccccc3Oc3ccc(Cl)cc32)CC1 [loxapine], the food intake amounted to 0.0231 ± 0.0059.

Consider `Nc1ccc(S(=O)(=O)c2ccc(N)cc2)cc1` [dapsone] + CN1CCN(C2=Nc3ccccc3Oc3ccc(Cl)cc32)CC1 [loxapine], for which the food intake is 0.0216 ± 0.006.

On to `COc1cc(O)c(C(=O)c2ccccc2)cc1S(=O)(=O)O` [sulisobenzone] + CN1CCN(C2=Nc3ccccc3Oc3ccc(Cl)cc32)CC1 [loxapine], for which the food intake stood at 0.0234 ± 0.0024.

Regarding `CN1C(=O)C[C@@H](C(=O)N[C@@H](Cc2c[nH]cn2)C(=O)N2CCC[C@H]2C(N)=O)NC1=O` [taltirelin] + CN1CCN(C2=Nc3ccccc3Oc3ccc(Cl)cc32)CC1 [loxapine], the food intake worked out at 0.022 ± 0.0034.

Consider `CN(C)CCC=C1c2ccccc2C=Cc2ccccc21` [cyclobenzaprine (hydrochloride)] + CN1CCN(C2=Nc3ccccc3Oc3ccc(Cl)cc32)CC1 [loxapine], for which the food intake amounted to 0.0221 ± 0.0063.

Consider `Cc1ccnc(NS(=O)(=O)c2ccc(N)cc2)n1` [sulfamerazine] + CN1CCN(C2=Nc3ccccc3Oc3ccc(Cl)cc32)CC1 [loxapine], for which the food intake came out at 0.0224 ± 0.0031.

Consider `O=C(O)CCNC(=O)c1ccccc1` [betamipron] + CN1CCN(C2=Nc3ccccc3Oc3ccc(Cl)cc32)CC1 [loxapine], for which the food intake came out at 0.0228 ± 0.0023.

Consider `CCN(CC)CCOC(=O)c1ccc(N)cc1` [procaine (hydrochloride)] + CN1CCN(C2=Nc3ccccc3Oc3ccc(Cl)cc32)CC1 [loxapine], for which the food intake amounted to 0.0224 ± 0.0034.

`Nc1nccs1` [aminothiazole] + CN1CCN(C2=Nc3ccccc3Oc3ccc(Cl)cc32)CC1 [loxapine]: the food intake is 0.0243 ± 0.0035.

For `C#C[C@]1(O)CC[C@H]2[C@@H]3CCc4cc(OC)ccc4[C@H]3CC[C@@]21C` [mestranol] + CN1CCN(C2=Nc3ccccc3Oc3ccc(Cl)cc32)CC1 [loxapine], the food intake was 0.0204 ± 0.0018.

On to `O=C([O-])c1ccccc1O.[Na+]` [sodium salicylate] + CN1CCN(C2=Nc3ccccc3Oc3ccc(Cl)cc32)CC1 [loxapine], for which the food intake amounted to 0.0224 ± 0.0057.

Take `C=CCNC(N)=S` [allylthiourea] + CN1CCN(C2=Nc3ccccc3Oc3ccc(Cl)cc32)CC1 [loxapine]: the food intake came out at 0.0237 ± 0.003.

On to `COc1ccc(CCN(C)CCCN2CCc3cc(OC)c(OC)cc3CC2=O)cc1OC` [zatebradine] + CN1CCN(C2=Nc3ccccc3Oc3ccc(Cl)cc32)CC1 [loxapine], for which the food intake turned out to be 0.0232 ± 0.0027.

As for `[F-].[Na+]` [sodium fluoride] + CN1CCN(C2=Nc3ccccc3Oc3ccc(Cl)cc32)CC1 [loxapine], the food intake is 0.0241 ± 0.0018.

Regarding `O=C1N=C(O)NC1(c1ccccc1)c1ccccc1` [phenytoin (sodium)] + CN1CCN(C2=Nc3ccccc3Oc3ccc(Cl)cc32)CC1 [loxapine], the food intake came out at 0.0233 ± 0.0031.
